Measurements as given in PubChem BioAssay (NCI).
This is part of a sample that, as a whole, favours compounds with a hit. Of some 83,000 tested, about 20% had one in any assay.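 Values shown are percent growth following 48 h exposure of cells in 96-well plates to a single concentration of compound; below 10 was considered active.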 Calls of active or inactive are those of the source.

What follows are compounds tested on HCC-2998 colon (assay: NCI-60 one-dose screen, 48 h (100 = growth as untreated, 0 = no growth, -100 = all killed)). Details: 10 µM unless noted.
Method: Growth inhibition of the HCC-2998 human tumor cell line is measured as a screen for anti-cancer activity. Cells are grown in 96 well plates and exposed to the test compound for 48 hours. Compounds are tested at a single concentration, which is 10^-5 M for most compounds. The reported endpoint is percent growth (GI% or GIPRCNT), where numbers from 0 - 100% represent growth inhibition, and numbers from -100% - 0 represent cell death. For example, a value of 40 represents 60% growth inhibition. A value of 0 means no net growth occurred over the course of the experiment. A value of -40 indicates 40% of cells at the beginning of the experiment died by the end of the experiment. A value of -100 means all cells are dead at the end of the experiment.
NCI-60 Human Tumor Cell Lines Screen was performed using the standard one-dose NCI protocol, which is described in more detail at https://dtp.cancer.gov/discovery_development/nci-60/default.htm.
Compounds with GIPRCNT values below 10 were considered active. Activity score was based on GIPRCNT using the following formula: […]
Score is 0 for GIPRCNT values of 100 or above, 50 for GIPRCNT values of 0, and 100 for GIPRCNT values of -100.

SMILES	growth
O=C(/C=C/c1cccc([N+](=O)[O-])c1)c1ccc(Nc2nc(Nc3ccc(F)cc3)nc(Nc3ccc(Cl)cc3)n2)cc1	103% (inactive)
O=C(CSc1nnc(-c2cc(-c3ccc(Cl)cc3)nc3ccccc23)n1-c1ccccc1)Nc1ccc(Cl)cc1	111% (inactive)
COc1ccc(-c2nc3cc(C(=O)NC4CCCCC4)ccc3n2C2CCCCC2)cc1	91.8% (inactive)
C#CCOc1ccc(C2=NN(CCCC)C3N=C(Cl)c4ncn(CCCC)c4N23)cc1OCC#C (stereo not given)	107% (inactive)
CCCCC#Cc1c(I)n(C2OC(CO[Si](C)(C)C(C)(C)C)C3OC(C)(C)OC32)c(=O)[nH]c1=O (stereo not given)	-19.8% (active)
O=C(Nc1ccccc1C(F)(F)F)C1=NCCCCN1	102% (inactive)
O=CN1N=C(c2cccc(Nc3ccncc3)c2)CC1c1ccc2c(c1)OCO2 (stereo not given)	98.5% (inactive)
COc1ccc(C2CC(=O)Oc3c(OC)c4c(c(OC)c32)OCO4)cc1 (stereo not given)	97% (inactive)
CN1C(=O)N(C)C2C1NN=c1s/c(=C\c3ccc(F)cc3)c(=O)n12 (stereo not given)	57.8% (inactive)
Cc1cc2nc(C(Cl)Cl)nc(-c3ccccc3)n2n1	28.5% (inactive)
COc1ccccc1/C=C/C1=C(C)CCC(c2ccccc2OC)C1C (stereo not given)	-12.5% (active)
O=c1n(C2OC(CO)C(O)C2O)ccc2nccn12 (stereo not given)	110% (inactive)
COC1=C(OC)C(=O)C(CCCCCCCCCCO)=C(C)C1=O	115% (inactive)
CC(Cc1cccc2ccccc12)C(N)=O (stereo not given)	106% (inactive)
O=C(NS(=O)(=O)c1ccccc1)n1cc(-c2ccncc2)c(-c2cc(O)cc(Cl)c2)n1	128% (inactive)
CCCCCCCC/C=C\CCCCCCCCOc1ccc(CC(=O)NCC[N+]2(C)CCCC2)cc1	37.2% (inactive)
COc1cc(CNC(=O)CCCC/C=C/C(C)C)ccc1OCc1cn(-c2cccc([N+](=O)[O-])c2)nn1	101% (inactive)
COC(=O)[C@@H](Cc1c[nH]c2ccccc12)NC[C@@H](O)CN1C(=O)/C(=C\c2cc(OC)c(OC)c(OC)c2)c2ccccc21	75.2% (inactive)
COc1ccc(C2=NN3C(C2)c2cc(Br)ccc2OC3c2ccncc2)cc1 (stereo not given)	105% (inactive)
c1ccc2cc(Cn3cc[n+](Cc4ccc5ccccc5c4)c3)ccc2c1	26.5% (inactive)

SMILES	growth
Cc1ccc2nc(/C=C/c3ccc(N(C)C)cc3)cc(C)c2c1	63.9% (inactive)
Cc1ccccc1NC(=O)Cn1cc(CN2CCN(c3ccnc4cc(Cl)ccc34)CC2)nn1	93.3% (inactive)
COc1cc2c(cc1OC)CC[N+](CCC[N+](C)(C)C)=C2	89.5% (inactive)
CCOc1ccc(-c2cc(C3(S(=O)(=O)c4ccc(C)cc4)CC=CC3)on2)cc1	97.1% (inactive)
O=C(Nc1ncc(Cc2cc(C(F)(F)F)ccc2Cl)s1)C(=S)N1CCOCC1	101% (inactive)
C#Cc1ccc(NC(=O)Cc2ccc(/C=C/C(=O)c3nccn3C)cc2)cc1	82.3% (inactive)
COc1cc2c(c(OC)c1OC)CCC(c1cccc(C(=O)Nc3ccccc3Br)c1)O2 (stereo not given)	90% (inactive)
COc1cc(/C=C2\CN(S(=O)(=O)c3ccc(C)cc3)C/C(=C\c3cc(CN4CCCC4)c(O)c(OC)c3)C2=O)cc(CN2CCCC2)c1O	-89.5% (active)
CCCNNC(=O)c1ccc(CNC(=O)/C=C/c2ccccc2)cc1	34.2% [2.5 µM] (inactive)
CNC1=C(Br)C(=O)c2c(C(=O)OC)c(C)nc(C)c2C1=O	69.6% (inactive)
Fc1ccc(/C=C/c2cc(/C=C/c3ccc(F)cc3)n(-c3cc(F)cc(F)c3)n2)cc1	93.4% (inactive)
O=C(OCC(O)(CO)C(=O)NC12CC3CC(CC(C3)C1)C2)c1ccc(Cl)cc1 (stereo not given)	106% (inactive)
COc1cc(OCc2cccc(-c3ccccc3)c2C)cc(OC)c1CN1CCCCC1C(=O)NCCOCCOCCN (stereo not given)	88% (inactive)
CN(C)CC1C(=O)O[C@H]2[C@H]1CC/C(COC(=O)NCc1ccc(Cn3c(=O)sn(CCCI)c3=O)cc1)=C\CC[C@@]1(C)O[C@@H]21 (stereo not given in full)	41% (inactive)
COC(=O)[C@H]1Cc2c([nH]c3ccccc23)[C@H](c2ccc3c(c2)OCO3)N1	97.6% (inactive)
C1=C2CCCC3=Cc4ccccc4OC23Oc2ccccc21	58.4% (inactive)
Nc1c(C(=O)c2ccc(Cl)cc2)sc(Nc2ccccc2)c1-c1nc2ccccc2s1	67.5% (inactive)
COc1cc(OC)cc(C(=O)Nc2cnc(Nc3ccc(N4CCOCC4)nc3)nc2Oc2ccc(C(F)(F)F)cc2)c1	99.9% (inactive)
COc1ccc(-c2cc(-c3ccc(Cl)cc3)c(C#N)c(=O)n2CCCCC(=O)NO)cc1	84.3% (inactive)
Nc1n[nH]c2cccc(C#Cc3cccc(C(=O)Nc4ccc(Cl)c(C(F)(F)F)c4)c3)c12	49.4% (inactive)
